p97 ATPase inh: blocks human p97 ATPase activity; P55072; recombinant p97 ATPase, Kinase-Glo ATP luminescence, 3 h; inhibition, % at 8 µM; actives 0.42% (n = 220,000); AID 1481; in the data active = inhibition above about 15%;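 note: 0% = DMSO vehicle and 100% = wells lacking enzyme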
Target sequence (P55072 whole entry, looked up): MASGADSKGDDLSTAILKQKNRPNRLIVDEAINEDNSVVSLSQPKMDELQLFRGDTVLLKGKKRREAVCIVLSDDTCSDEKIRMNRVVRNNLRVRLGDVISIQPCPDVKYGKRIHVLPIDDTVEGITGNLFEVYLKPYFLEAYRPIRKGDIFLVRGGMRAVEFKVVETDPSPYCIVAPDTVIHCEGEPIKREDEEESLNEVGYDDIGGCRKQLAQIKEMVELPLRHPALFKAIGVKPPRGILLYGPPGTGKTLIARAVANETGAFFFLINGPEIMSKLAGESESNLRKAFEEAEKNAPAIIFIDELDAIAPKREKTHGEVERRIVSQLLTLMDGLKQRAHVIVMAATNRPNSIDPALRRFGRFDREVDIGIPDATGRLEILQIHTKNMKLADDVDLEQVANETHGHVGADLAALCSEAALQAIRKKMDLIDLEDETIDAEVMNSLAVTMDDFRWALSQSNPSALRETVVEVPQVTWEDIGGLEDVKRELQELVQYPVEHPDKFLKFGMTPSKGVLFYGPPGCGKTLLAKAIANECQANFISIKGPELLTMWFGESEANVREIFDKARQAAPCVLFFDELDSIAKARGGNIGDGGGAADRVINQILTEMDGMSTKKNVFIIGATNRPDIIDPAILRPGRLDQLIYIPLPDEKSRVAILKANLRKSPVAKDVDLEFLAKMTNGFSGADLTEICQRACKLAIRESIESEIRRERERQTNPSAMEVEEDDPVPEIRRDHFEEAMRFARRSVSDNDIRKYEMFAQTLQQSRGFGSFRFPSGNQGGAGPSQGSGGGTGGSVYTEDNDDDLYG
LYPLA2 counter: blocks human lysophospholipase 2, a PME1 counter-screen; O95372; recombinant LYPLA2, FP-Rh probe fluorescence polarization; inhibition, % at 5.9 µM; actives 0.38% (n = 320,000); AID 2177;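 active = inhibition above the screen-wide mean plus 3 SD, limit set per campaign, cut at about 26% in these data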;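 note: 0% = LYPLA2 with DMSO and 100% = wells lacking LYPLA2 enzyme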
LYPLA1 counter: counter-screen for PME1 inhibitors: inhibitors of human LYPLA1; recombinant LYPLA1, FP-Rh probe fluorescence polarization; AID 2174; actives 0.16% (n = 320,000); O75608; inhibition, % at 5.9 µM;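 active = inhibition above the mean of all tested compounds plus 3 SD, set per campaign, cut at about 14% in these data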;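 note: inhibitors block serine hydrolase probe labeling of LYPLA1 so polarization falls; 0% = enzyme with DMSO and 100% = wells lacking LYPLA1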
Rin1 Abl inh: blocks binding of human Rin1 to Abl. TR-FRET Rin1/Abl binding, biochemical. AID 588664. P00519+Q13671. inhibition, % at 7.35 µM. actives 0.4% (n = 360,000); in the data active = inhibition above about 5%, passing the limit was not always enough
PREPL inh: inhibitors of human prolyl oligopeptidase-like enzyme PREPL; inhibition, % at 5.96 µM; actives 0.68% (n = 320,000); recombinant PREPL, fluorescence polarization activity-based probe; Q4J6C6;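 note: 0% = enzyme with DMSO and 100% = wells lacking enzyme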
Hck-Nef inh: inhibitors of human Hck kinase activated by Nef; P08631; Recombinant Hck-YEEI plus Nef, Z-Lyte FRET kinase assay; inhibition, % at 20 µM; actives 0.68% (n = 220,000); AID 463187;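 active = Hck-Nef kinase inhibition above about 50%, limit read from the data; inactive = inhibition below that limit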;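 note: 0% = DMSO with Hck plus Nef and 100% = Hck alone without Nef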
LYPLA2 confirm: counter-screen for PME1 inhibitors: confirmation of human LYPLA2 inhibitors; shares compounds with LYPLA2 counter; inhibition, % at 5.9 µM; recombinant LYPLA2, FP-Rh probe fluorescence polarization; actives 72% (n = 1,100);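 active = mean inhibition across replicates above the hit cutoff set in the primary screen, cut at about 26% in these data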;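 note: blocked labeling of the enzyme by serine hydrolase FP-Rh probe lowers polarization; 0% = enzyme with DMSO and 100% = wells lacking LYPLA2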
LYPLA2 gel ABPP: inhibitors of human LYPLA2. actives 30% (n = 150). rhLYPLA2 in mouse brain proteome, gel ABPP FP-Rh. shares compounds with LYPLA2 counter. inhibition, % at 20 µM;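 active = inhibition of LYPLA2 enzyme probe labeling above about 50%, limit read from the data; inactive = inhibition below that limit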;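 note: loss of FP-Rh probe labeling of the LYPLA2 gel band measured as band density; 0% = DMSO only control band and 100% = blank gel background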
PREPL confirm: confirmation of human PREPL enzyme inhibitors; shares compounds with PREPL inh; recombinant PREPL, fluorescence polarization activity probe; inhibition, % at 5.96 µM; actives 67% (n = 2,000); AID 2803;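 note: 0% = protein with DMSO and 100% = wells lacking protein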
Rin1-Abl confirm: confirmation of inhibitors of human Rin1-Abl interaction | shares compounds with Rin1 Abl inh | TR-FRET Rin1-Abl binding, purified proteins | inhibition, % at 7.35 µM | actives 49% (n = 1,300) | AID 602124; in the data active = inhibition above about 6.5%
GFP quench: GFP fluorescence interference artifact; inhibitors/quenchers counterscreen; shares compounds with Rin1 Abl inh; inhibition, % at 6.75 µM; actives 8.5% (n = 1,300); in the data active = inhibition above about 6.5%;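 note: ABL1-eGFP fusion protein alone without its partner RIN1-SBP; 0% = protein with vehicle and 100% = wells lacking protein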
* = called active by the depositor; . = no result given. The list is not random: actives were taken first. Their share in the collection is about 1.7%. Cut-off read from the data, not from the text of the source, unless noted: active = inhibition above about 43%; inactive = the rest.

SMILES	p97 ATPase inh	LYPLA2 counter	LYPLA1 counter	Rin1 Abl inh	PREPL inh	Hck-Nef inh	PREPL confirm	others
COC(CN(C)C(=O)c1ccc2c(c1)NC(=O)c1ccccc1S2)OC	.	.	.	3.1	.	.	.
Cc1cc(NC(=O)COC(=O)c2c(C)noc2C)ccc1Br	3.4	48.5*	2.4	-0.2	13.4	15.8	.	LYPLA2 confirm=52.8*
CCO/C(C)=N/Oc1cc(OC)cc(OC)c1	.	.	.	0.5	.	.	.
CCC(CN(C)C)Oc1cc(NCc2ccccc2)c2ncn(C(C)C)c2c1 (stereo not given)	.	.	.	-3.3	62.9*	.	51.0*
OC1CCN(c2c3c(nc4cc(-c5cccc(F)c5)nn24)CCCC3)CC1	3.8	7.2	3.6	1.1	44.1*	2.8	30.5
COc1cc(NC(=O)COC(=O)CO/N=C(\C)c2ccc3c(c2)OCO3)cc(OC)c1OC	.	5.6	1.7	-2.7	15.7	.	.
O=[N+]([O-])c1ccc(CN2CCN(c3ccc([N+](=O)[O-])cc3)CC2)cc1	.	47.2*	7.6	0.8	44.6*	.	50.7*	LYPLA2 confirm=31.3*
Cc1n[nH]c(C)c1S(=O)(=O)N1CCN(S(=O)(=O)c2cccc(F)c2)CC1	.	.	.	-0.4	.	.	.
CC(C)C[C@@H](CN1CCC[C@@H]1CN1C(=O)C(=O)NC[C@@H]1Cc1ccccc1)N1C[C@H](Cc2ccc(O)cc2)N(CCc2ccccc2)C(=O)C1=O	.	.	.	-0.5	.	.	.
CN(C(=O)c1ccc(NC(=O)Cc2ccc(NC(=O)C3CCCN(C(=O)C4CCCC4)C3)cc2)cc1)C1CC1 (stereo not given)	.	57.5*	5.0	12.6*	-5.9	.	.	LYPLA2 confirm=51.5*;LYPLA2 gel ABPP=45.0;Rin1-Abl confirm=18.5*;GFP quench=1.6
COC(=O)c1ccccc1NC(=O)C1CCCC1	4.1	-12.2	-6.5	0.6	1.6	7.3	.
CN(C)C(=O)CCc1ccc2c3c([nH]c2c1)[C@]1(C)[C@@H](C(=O)N2CCCCC2)C[C@H](CC(=O)NCCCn2ccnc2)C(=O)N1CC3	.	.	.	-6.8	.	.	.
Cc1cccc(NC(=O)c2ccco2)c1C	.	7.3	2.6	-1.0	-3.7	.	.
COc1ccc(NC(=S)N2CCN(c3ccc([N+](=O)[O-])cc3)CC2)cc1OC	3.5	35.5*	14.0	-0.3	46.5*	25.3	49.3*	LYPLA2 confirm=29.1*
CCn1cc(S(=O)(=O)Nc2cc(C(=O)OC)ccc2C)cn1	.	1.9	-1.0	-4.2	0.4	.	.
O=c1c2ccccc2sc2ccc(NCCCN3CCOCC3)cc12	.	1.4	3.8	-14.4	44.8*	.	35.3
CC(=O)N1CCN(c2ccc(NCc3ccc(F)cc3)cc2)CC1	-8.6	-1.9	1.6	-5.1	66.8*	-0.2	39.2
O=C(CSc1n[nH]c(-c2ccc(Br)cc2)n1)NC1CCCC1	.	.	.	0.1	22.7	.	.
O=[N+]([O-])c1ccc(N2CCN(Cc3cccc([N+](=O)[O-])c3)CC2)cc1	.	11.2	-0.7	-2.7	44.9*	.	44.2*
COc1cccc(NC(=O)CN2C(=O)COc3ccc(S(=O)(=O)N4CCOCC4)cc32)c1	.	37.9*	-1.0	0.7	-0.7	.	.	LYPLA2 confirm=35.2*
CCC(=O)N1c2ccc(S(=O)(=O)N3CCN(c4ccc([N+](=O)[O-])cc4)CC3)cc2CC1C (stereo not given)	.	-5.8	-1.4	-1.8	-60.7	.	.
O=C(N/N=C/c1cn(CCOc2ccccc2)c2ccccc12)c1ccncc1	2.1	28.6*	2.9	-0.7	54.1*	-6.4	42.8	LYPLA2 confirm=21.1

Source: PubChem BioAssay (several laboratories)
